Laboratory results as given in PMC7826789 (International Journal of Molecular Sciences, 2021).
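Further: KINOMEscan scanMAX binding as percent activity remaining versus control; lower means stronger binding.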

What follows are molecules tested on T1, TRKA. Conditions: Compound Concentration (nM):1000.
T1 construct: gene NTRK1
For CN1CCN(C(=O)c2ccc(NC(=O)Nc3ccc(N(C)c4ccnc(Nc5ccc(CS(C)(=O)=O)cc5)n4)cc3)cc2)CC1.Cl [GW830263A], the “Percent Control” value was 7.1%.
With COc1cc2ncnc(Nc3ccc4c(cnn4Cc4ccccc4)c3)c2cc1OC.Cl [GW282449A] the “Percent Control” value was 100%.
With CC1=C(C(=O)Nc2ccc3[nH]ncc3c2)C(c2ccc3ccccc3c2)CC(=O)N1 (stereo not shown) [GSK270822A] the “Percent Control” value was 66%.
O=C(Nc1n[nH]c2nc(-c3ccc(O)cc3)c(Br)cc12)C1CC1 [SB-725317] was tested, and the “Percent Control” value was 65%.
For CCS(=O)(=O)c1ccc(OC)c(Nc2ncc(-c3cccc(F)c3)o2)c1 [GW621970X], the “Percent Control” value was 11%.
With COc1ccc2cc(-c3c(-c4ccncc4)nc(-c4ccc(S(C)(=O)=O)cc4C)n3C)ccc2c1 [SB-633825] the “Percent Control” value was 73%.
With COc1ccccc1-c1cc(/C=C2\C(=O)Nc3ncc(Br)cc32)cc(Br)c1O [GW442130X] the “Percent Control” value was 7.2%.
With CN(C)c1cc2c(Nc3ccc4c(cnn4Cc4ccccc4)c3)ncnc2cn1 [GW282974X] the “Percent Control” value was 65%.
For COc1ccc2[nH]c3c4[nH]c5ccc(OC)cc5c4c4c(c3c2c1)C(=O)NC4=O [GW296115X], the “Percent Control” value was 40%.
In the case of COc1cccc(-n2ncc3c(N/N=C/c4ccncc4)ncnc32)c1 [GW784752X], the “Percent Control” value was 65%.
In the case of CC1=C(C(=O)Nc2ccc3[nH]ncc3c2)C(c2ccc(Cl)c(Cl)c2)CC(=O)N1 (stereo not shown) [GSK299115A], the “Percent Control” value was 72%.
With COc1ccc(COc2ccc(Cc3cnc(N)nc3N)cc2OC)cc1 [GW632580X] the “Percent Control” value was 4.2%.
With NS(=O)(=O)c1ccc(N/N=C2\C(=O)Nc3ccc(Cl)cc32)cc1 [GW280670X] the “Percent Control” value was 43%.
In the case of COc1cccc(-c2c[nH]c3c(N/N=C/c4ccncc4)ncnc23)c1 [GW814408X], the “Percent Control” value was 64%.
For COC(=O)Nc1nc2ccc(Oc3ccc(NC(=O)Nc4cc(C(F)(F)F)ccc4F)cc3)cc2s1.Cl [GW693917A], the “Percent Control” value was 4.8%.
With COc1ccc2c(-c3ccnc(Nc4cccc(OC(F)(F)F)c4)n3)cnn2n1 [GW810372X] the “Percent Control” value was 55%.
NS(=O)(=O)c1ccc(N/N=C2\C(=O)Nc3ccc(-c4cnco4)cc32)cc1 [GW276655] was tested, and the “Percent Control” value was 15%.
For Cl.c1ccc(Cc2nc3ccc(Nc4ncnc5ccccc45)cc3[nH]2)cc1 [GR269666A], the “Percent Control” value was 100%.
In the case of C/C(Nc1ccc(S(N)(=O)=O)cc1)=C1/C(=O)Nc2ccccc21 [GW335962X], the “Percent Control” value was 7.9%.
With COc1cc(N2CCN(C(C)C)CC2)ccc1Nc1nc(Nc2ccc(F)cc2C(=O)NC[C@@H](O)CO)c2cc[nH]c2n1 [GSK1392956A] the “Percent Control” value was 86%.
In the case of Nc1ncnc2occ(-c3ccc(NC(=O)Nc4cc(C(F)(F)F)ccc4F)cc3)c12 [GW770249X], the “Percent Control” value was 3%.
With CC(C)COC(=O)c1ccc2c(c1)/C(=C/Nc1ccc(S(N)(=O)=O)cc1)C(=O)N2 [GW416981X] the “Percent Control” value was 23%.
Cl.O=C(Nc1ccc(Oc2ccc3[nH]c(NC(=O)c4ccccc4)nc3c2)cc1)Nc1cc(C(F)(F)F)ccc1F [GW709042A] was tested, and the “Percent Control” value was 27%.
CCc1ccc(Oc2nccc(-c3c(-c4ccc(F)cc4)ncn3C3CCNCC3)n2)cc1 [SB-242719] was tested, and the “Percent Control” value was 86%.
With COc1cc(C)c(N(C)C(=O)CN(C)C)cc1Nc1nc(Nc2cccc(F)c2C(N)=O)c2cc[nH]c2n1 [GSK2219385] the “Percent Control” value was 87%.
NS(=O)(=O)c1ccc(Nc2ncc(-c3ccccc3)o2)cc1 [GW572399X] was tested, and the “Percent Control” value was 55%.
CCS(=O)(=O)c1ccc(OC)c(Nc2ncc(-c3cccc(OC)c3)o2)c1 [GW580509X] was tested, and the “Percent Control” value was 16%.
For C[C@@H](Oc1cc(-n2cnc3ccc(OC4CCN(C)CC4)cc32)sc1C(N)=O)c1ccccc1Cl [GSK579289A], the “Percent Control” value was 49%.
For COc1cc2ncn(-c3cc(O[C@H](C)c4ccccc4Cl)c(C(N)=O)s3)c2cc1OC [GSK237701A], the “Percent Control” value was 31%.
With O=C1Nc2ccc(C(=O)c3ccco3)cc2C1=Cc1cc(Cl)c(O)c(Cl)c1 [GW406108X] the “Percent Control” value was 33%.
With Cc1cc(O)cc(C)c1/C=C/c1cncc(C(N)=O)c1 [GW435821X] the “Percent Control” value was 98%.
COc1cc(/C=N/Nc2ncnc3[nH]ncc23)ccc1O [GW578748X] was tested, and the “Percent Control” value was 42%.
With COc1cc(C=NNc2ncnc3c2cnn3-c2ccccc2)ccc1O [GW513184X] the “Percent Control” value was 66%.
In the case of NS(=O)(=O)c1ccc(N/N=C2\C(=O)Nc3ccc(C(=O)NCCc4c[nH]cn4)cc32)cc1 [GW300660X], the “Percent Control” value was 20%.
For Cl.O=C(Nc1ccc(Oc2ccc3[nH]c(NC(=O)c4ccco4)nc3c2)cc1)Nc1cc(C(F)(F)F)ccc1F [GW683134A], the “Percent Control” value was 5%.
With CN(C)CCNC(=O)Nc1ccc(N(C)c2ccnc(Nc3ccc(CS(C)(=O)=O)cc3)n2)cc1.Cl [GW830900A] the “Percent Control” value was 16%.
In the case of CCn1c(-c2nonc2N)nc2c(C#CC(C)(C)O)nc(OCCNC)cc21.Cl [GSK949675], the “Percent Control” value was 100%.
In the case of NS(=O)(=O)c1ccc(N/N=C2\C(=O)Nc3ccc(C(=O)NCc4ccncc4)cc32)cc1 [GW300657X], the “Percent Control” value was 7.6%.
For Cl.O=S1CCN(Cc2ccc(-c3ccc4ncnc(Nc5ccc(OCc6ccccc6)c(F)c5)c4c3)o2)CC1 [GW576924A], the “Percent Control” value was 100%.
With Cl.O=C(O[C@H]1CN[C@H](C#Cc2cc3ncnc(Nc4ccc5c(cnn5Cc5ccccc5)c4)c3s2)C1)N1CCOCC1 [GSK200398A] the “Percent Control” value was 70%.
